# In PubChem BioAssay (Tox21):
# Several values for one entry are separate records, joined by “and”; a condition that tells them apart may be missing. Identical values can stand only once. Results filed as inconclusive are left out. Where a call stands in place of a potency, no number is given. Some compounds were tested as several samples or in several runs, with calls that do not always agree. Activity calls are given as the source filed them. Unless noted, calls come from the whole dose curve; as a rule, active = well fitted curve in the direction sought with a large enough effect in the repeat runs; inconclusive = weak or mixed curves; inactive = no such curve, though single readings can be large; an effect the other way counts as inactive or inconclusive.
# Tests used:
# [1] = Human pregnane X receptor (PXR) small molecule agonists, qHTS cell viability counter screen (AID 1346977); note: nearly all actives have a fitted effect of over 50% in size; note: potency is the fitted concentration of half-maximal effect
# In short: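 Cytotoxicity counter screen run in the same wells as the PXR luciferase assay, using PXR-Luc HepG2 cells in charcoal-stripped serum medium. Viability: CellTiter-Fluor fluorescence after 24hr compound treatment.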
# [2] = Caspase-3/7 induction in HepG2 cells by small molecules, qHTS assay (AID 1346978); note: nearly all actives have a fitted effect of over 15% in size; note: potency is the fitted concentration of half-maximal effect
# In short: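 Caspase-3/7 induction was measured by Caspase-Glo 3/7 luminescence (30 min, room temperature) after a 17 hr compound exposure of wild-type HepG2 cells seeded at 2,000 per well and pre-incubated 5 hr.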
# [3] = Caspase-3/7 induction in CHO-K1 cells by small molecules, qHTS cell viability counter screen (AID 1346979); note: nearly all actives have a fitted effect of over 35% in size; note: potency is the fitted concentration of half-maximal effect
# In short: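 Cytotoxicity counter screen run in parallel with the caspase-3/7 assay: CHO-K1 cells, 16hr compound treatment at 37C, then CellTiter-Fluor for 1hr before fluorescence reading.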
# [4] = Caspase-3/7 induction in CHO-K1 cells by small molecules, qHTS assay (AID 1346980); note: nearly all actives have a fitted effect of over 15% in size
# In short: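 Luminescent Caspase-Glo 3/7 read (30min, room temperature) quantified apoptosis induction. Cells were wild-type CHO-K1, treated with compound for 17hr at 37 C and 5% CO2.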
# [5] = target: Nuclear receptor subfamily 1 group I member 2 (Homo sapiens) (UniProt O75469); assay: Human pregnane X receptor (PXR) small molecule agonists, qHTS assay (AID 1346982); note: nearly all actives have a fitted effect of over 35% in size; note: potency is the fitted concentration of half-maximal effect
# Sequence of Nuclear receptor subfamily 1 group I member 2 (Homo sapiens) (O75469 whole entry, looked up): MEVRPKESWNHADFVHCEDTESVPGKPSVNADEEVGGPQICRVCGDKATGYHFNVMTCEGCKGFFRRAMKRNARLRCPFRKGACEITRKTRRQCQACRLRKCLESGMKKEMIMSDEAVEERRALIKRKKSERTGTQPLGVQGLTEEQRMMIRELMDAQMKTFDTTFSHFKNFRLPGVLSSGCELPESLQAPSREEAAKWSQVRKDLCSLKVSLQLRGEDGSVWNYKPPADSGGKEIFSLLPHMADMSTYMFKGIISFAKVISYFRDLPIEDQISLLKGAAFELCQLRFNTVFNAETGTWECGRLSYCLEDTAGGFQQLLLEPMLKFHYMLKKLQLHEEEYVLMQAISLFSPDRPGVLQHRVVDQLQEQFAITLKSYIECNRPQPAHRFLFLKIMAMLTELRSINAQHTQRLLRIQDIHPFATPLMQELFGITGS
# In short: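 Luminescence (ONE-Glo, 30 min RT) after 24 hr compound exposure of PXR-Luc HepG2 cells; cells rested 5 hr post-plating in 5% charcoal-stripped FBS medium.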
# [6] = Caspase-3/7 induction in HepG2 cells by small molecules, qHTS cell viability counter screen (AID 1346981); note: series mostly up to about 92 µM; nearly all actives have a fitted effect of over 30% in size
# In short: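 Counter screen for cytotoxicity: HepG2 exposed 16 hr to compounds, then CellTiter-Fluor viability signal (fluorescence, 1 hr reagent incubation).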
# [7] = target: Nuclear receptor subfamily 1 group I member 2 (Homo sapiens) (UniProt O75469); assay: Human pregnane X receptor (PXR) activation by small molecules, qHTS assay (AID 1346985); note: nearly all actives have a fitted effect of over 40% in size; note: potency is the fitted concentration of half-maximal effect
# In short: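 DPX-2 cells (HepG2 co-transfected with a PXR response element and a CYP3A4-promoter luciferase construct) were seeded at 2,000 per well, rested 5 hr at 37C, then exposed to DMSO-dissolved compounds for 24 hr. Activation was read as luciferase luminescence.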
# [8] = target: Thyrotropin-releasing hormone receptor (Homo sapiens) (UniProt P34981); assay: qHTS assay to identify small molecule agonists of the thyrotropin-releasing hormone receptor (TRHR) signaling pathway (AID 1346891; calls by dose curve; note: potency is the fitted concentration of half-maximal effect;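 for activation: HEK293 cells expressing TRHR with calcium dye readout; series mostly up to about 58 µM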)
# Sequence of Thyrotropin-releasing hormone receptor (Homo sapiens) (P34981 whole entry, looked up): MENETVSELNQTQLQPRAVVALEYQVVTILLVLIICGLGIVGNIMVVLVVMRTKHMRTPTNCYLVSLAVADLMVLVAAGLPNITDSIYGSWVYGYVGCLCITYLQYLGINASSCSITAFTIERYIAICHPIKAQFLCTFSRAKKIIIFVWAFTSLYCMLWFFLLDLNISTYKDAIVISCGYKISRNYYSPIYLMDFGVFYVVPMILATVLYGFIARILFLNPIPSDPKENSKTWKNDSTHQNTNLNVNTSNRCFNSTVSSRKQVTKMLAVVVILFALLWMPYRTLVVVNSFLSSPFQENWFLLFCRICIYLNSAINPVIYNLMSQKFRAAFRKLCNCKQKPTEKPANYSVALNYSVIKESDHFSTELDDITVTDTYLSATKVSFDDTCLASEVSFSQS
# In short: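 Cells: TRHR-Hek293, seeded and incubated 18 h. Dye loading: 2 h at 37 °C. Compound added from DMSO stock by pin tool. Read-out: kinetic calcium fluorescence over 3 min.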
# [9] = target: Nuclear receptor subfamily 1 group I member 2 (Rattus norvegicus) (UniProt Q9R1A7); assay: Rat pregnane X receptor (rPXR) activation by small molecules, qHTS assay (AID 1346983); conditions: rPXR luciferase reporter cells, One-Glo luminescence, 24 h; max activation: stronger effect = higher value; note: nearly all actives have a fitted effect of over 20% in size; note: potency is the fitted concentration of half-maximal effect
# Sequence of Nuclear receptor subfamily 1 group I member 2 (Rattus norvegicus) (Q9R1A7 whole entry, looked up): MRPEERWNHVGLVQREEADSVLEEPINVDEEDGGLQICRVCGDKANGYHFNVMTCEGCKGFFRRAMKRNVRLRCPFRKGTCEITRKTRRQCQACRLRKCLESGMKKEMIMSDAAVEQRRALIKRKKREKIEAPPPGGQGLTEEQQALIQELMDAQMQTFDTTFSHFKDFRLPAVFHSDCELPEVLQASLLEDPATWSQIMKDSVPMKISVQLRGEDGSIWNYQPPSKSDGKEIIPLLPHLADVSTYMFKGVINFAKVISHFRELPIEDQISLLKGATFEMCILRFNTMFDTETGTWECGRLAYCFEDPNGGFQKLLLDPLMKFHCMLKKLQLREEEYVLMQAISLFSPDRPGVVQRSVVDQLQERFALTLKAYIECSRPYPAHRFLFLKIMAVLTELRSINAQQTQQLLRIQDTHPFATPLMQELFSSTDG
# In short: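 Luminescent readout (One-Glo luciferase, 30 min room temperature) followed 24 hr compound treatment at 37 C of rPXR cells plated 2,000 per well and preincubated 5hr; qHTS format with compounds delivered in DMSO.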
# [10] = target: Nuclear receptor subfamily 1 group I member 2 (Homo sapiens) (UniProt O75469); assay: CYP3A4 induction through human pregnane X receptor (PXR) by small molecules, qHTS assay (AID 1346984); note: nearly all actives have a fitted effect of over 40% in size; note: potency is the fitted concentration of half-maximal effect
# In short: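 DPX-2 reporter cells; 24h cpd, 37C; Luciferin-IPA 3uM final x3h; One-Glo 30 min RT; lumi read.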
SMILES,Potency [1],Potency [2],Potency [3],Potency [4],Potency [5],Potency [6],Potency [7],Potency [8],max activation [9],Potency [10],Potency [9]
O=C(Nc1ccc([N+](=O)[O-])cc1Cl)c1cc(Cl)ccc1O,1.22 µM (active) and 1.46 µM (active),inactive,2.17 µM (active) and 2.59 µM (active),inactive,686 nM (active) and 291 nM (active),,,,,,
CCOC(=O)C(C#N)=C(c1ccccc1)c1ccccc1,,,inactive,inactive,24.3 µM (active) and 11.9 µM (active),inactive,12.6 µM (active),,,,
CC(=O)CC/C=C(\C)CCC=C(C)C,,,inactive,inactive,inactive and 54.5 µM (active),inactive,,inactive,,,
Cc1cccc(C(=O)O)c1,14.1 µM (active),13.5 µM (active) and inactive,3.4 µM (active) and inactive,inactive,9.57 µM (active) and inactive,,,,,,
OC(CCl)CCl,,inactive,inactive,inactive,inactive,inactive,,,,,
CC1=CCC(C(C)(C)O)CC1 (stereo not drawn),,,inactive,inactive,54.8 µM (active) and inactive,inactive,inactive,inactive,-1.16% (inactive),inactive,
Cc1cc2nc3c(=O)[nH]c(=O)nc-3n(C[C@H](O)[C@H](O)[C@H](O)CO)c2cc1C,,,,inactive,30.3 µM (active) and inactive,,inactive,10.9 µM (active) and 6.42 µM (active) and 6.57 µM (active),-0.456% (inactive),,
CC1=CC2C3CC(C=C3C)C2C1 (stereo not drawn),inactive,inactive,inactive,inactive,inactive and 27.3 µM (active),inactive,,,,,
C=C(C)C1CC=C(C)CC1 (stereo not drawn),,inactive,inactive,inactive,inactive,inactive,inactive,,-4.17% (inactive),inactive,
CC(C)Oc1ccc2c(=O)c(-c3ccccc3)coc2c1,inactive,,,inactive,2.98 µM (active) and 1.06 µM (active),inactive,,,,inactive,0.316 µM (active)
C[C@]12CCC(=O)C=C1CC[C@@H]1[C@@H]2C(=O)C[C@@]2(C)[C@H]1CC[C@]2(O)C(=O)CO,,,inactive,inactive,inactive,inactive,inactive,,0.346% (inactive),inactive,
O=C=Nc1ccc(Cc2ccc(N=C=O)cc2)cc1,,inactive,inactive,inactive,,inactive,,,,,
CCCCC(CC)COC(=O)c1ccc(N(C)C)cc1 (stereo not drawn),inactive,inactive,inactive,inactive,inactive and 54.5 µM (active),inactive,inactive,,-1.01% (inactive),inactive,
O=S(=O)(O)c1ccc(O)cc1,,,inactive,inactive,inactive,inactive,inactive,,-1.73% (inactive),inactive,
O=[N+]([O-])c1ccc2c(c1)Cc1ccccc1-2,inactive,,,inactive,48.5 µM (active) and 54.5 µM (active),inactive,,,,,
Cc1cccc(N(C)C(=S)Oc2ccc3ccccc3c2)c1,inactive,inactive,inactive,inactive,17.2 µM (active) and 11.9 µM (active),inactive,8.91 µM (active),,2.58% (inactive),5.01 µM (active),
